# IL2 activator: activators of IL-2 | activation, % (series mostly up to about 46 µM) | hit rate 0.065% among 360,000 | IL-2 activation reporter assay, cell-based qHTS; stimulated with anti-CD3/CD4/CD28 beads; in transgenic mouse T cells; in the data active = activation above about 50%; inconclusive = mostly about 30% to 49%
#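 Screening format: compound pinned onto unstimulated transgenic mouse T cells, 60 min incubation, then anti-CD3/anti-CD4/anti-CD28 bead stimulation for 18 hours at 37 degrees C, followed by EGFP and DsRed detection.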
# p53 reactivator: restores transcriptional activity of mutant p53; AID 504706; Potency, µM (series often up to 92.2 µM), most hits filed as activators; hit rate 0.063% among 320,000; H1299 p53-A138V BP100-luciferase reporter, luminescence, 24 h; also: nearly all actives have a fitted effect of over 45% in size
#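 H1299 (p53-null), stable ts p53-A138V + BP100-Luc; 1000 cells/well, Opti-MEM/10% FBS; cpd 4 pt, 1:5; 24 h, 37 deg C, 5% CO2; detection reagent 10 min RT; luminescence.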
# A549 tox: counter-screen for Nrf2 inhibitors: cytotoxicity in A549 cells. A549 ARE-Fluc cells, CellTiter-Fluor viability, 18-24 h. hit rate 0.16% among 390,000. AID 504648. Potency, µM (doses to about 46 µM), usual class: inhibitors
#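 Cytotoxicity counterscreen: CellTiter-Fluor fluorescence was measured in A549 ARE_Fluc cells after 18-24 h of compound exposure in a concentration series. The subsequent BugLite luminescent read reports ARE-luciferase activity.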
# Nrf2 inh: Nrf2 pathway inhibition. AID 504444. A549 ARE-Fluc reporter, luciferase luminescence, 18-24 h. Potency, µM (series often up to 46 µM), most hits filed as inhibitors. hit rate 2.1% among 360,000; also: nearly all actives have a fitted effect of over 60% in size
#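 Nrf2 function is reported as luminescence of an ARE-controlled luciferase in A549 cells. Compounds were tested at several concentrations, and a CellTiter-Fluor read on the same wells flagged cytotoxicity.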
# Nrf2 ARE act: activators of Nrf2 (ARE) signaling; AREc32 ARE-luciferase reporter (MCF7-derived line), luminescence, 24 h; Potency, µM (titrated, usually from 46.1 µM), most hits filed as activators; hit rate 0.31% among 410,000; AID 624171; also: nearly all actives have a fitted effect of over 65% in size
#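 Cells of the AREc32 ARE-luciferase line are plated in OPTI-MEM containing 5% FBS and left overnight at 37 deg C. Compounds are pinned in, incubation continues 24 hr, and firefly luciferase signal is then measured.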
# BRCA1 expr act: increases BRCA1 expression. MCF7-BRCA1-FFLuc reporter, luminescence, 48 h; response scale: scaled: vehicle 0%, 10 µM genistein 100%. Potency, µM (top dose mostly 46.1 µM), hits mostly activators. hit rate 1.1% among 380,000; also: nearly all actives have a fitted effect of over 80% in size
#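 MCF7 cells carrying a BRCA1-firefly luciferase reporter (2000 cells/well, phenol-red free MEM) were attached for 2 h at 37 °C, then given compounds for 48 h. Luminescence was read 15 min after luciferase reagent; activity normalized to genistein (10 microM) and DMSO.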
# Numbers stand for hits; 0 = inactive; ? = inconclusive; - = no result given; ! = not confirmed by another sample; [ ] = dose if it differs, or a comment. A selection: hits, their analogues and other compounds. The true share with any hit is near 3.2%. Unless noted, calls follow the shape of the dose curve; as a rule, active = well fitted curve in the direction sought with a large enough effect; inconclusive = small, poorly fitted or top-dose-only effect, or another doubt; inactive = no such curve, though single readings can be large; an effect the other way counts as inactive or inconclusive.
SMILES,IL2 activator,p53 reactivator,A549 tox,Nrf2 inh,Nrf2 ARE act,BRCA1 expr act
CC(=O)c1ccc(N2CCN(c3ccnc4cc(Cl)ccc34)CC2)cc1,0,0,0,1.64µM,0,0
O=C(Nc1nc(-c2ccccn2)cs1)c1ccccc1-n1cnnn1,0,0,0,5.8µM,0,0
Fc1ccccc1C(NCCc1ccc(Cl)cc1)c1nnc(-c2ccccc2)o1 (configuration not stated),-,-,0,0,0,-
Nc1cc(C(F)(F)F)ccc1NCCc1ccccn1,0,0,0,0,13µM,0
O=C(COC(=O)CCN1C(=O)/C(=C\C=C\c2ccccc2)SC1=S)Nc1cc(F)ccc1F,0,0,?,8.2µM,0,0
Cc1cc(C)nc(NS(=O)(=O)c2ccc(NC(=O)C3COc4ccccc4O3)cc2)n1 (configuration not stated),0,0,0,?,0,0
CN(C)CCN(C(=O)c1cccs1)c1nc2cc3c(cc2s1)OCCO3,0,0,0,0,0,11.2µM
CN(Cc1nccs1)c1ncnc2ccc(-c3ccc4c(c3)OCO4)cc12,-,-,0,0,-,-
O=C(c1ccco1)N1CCN(c2ccc(Cl)c(Cl)c2)CC1,0,-,0,-,0,13µM
CN1CCN(c2nc(-c3cc4ccccc4o3)cs2)CC1,0,?,0,0,0,0
Cc1cc(NC(=O)c2cc(C(C)C)on2)no1,0,0,0,?,0,11.2µM
CCOC(=O)c1cccc(NC(=O)NCc2ccc3c(c2)CCN3C(=O)CC)c1,-,-,0,-,0,-
COc1ccc2oc(=O)c(-c3nnc(N)s3)cc2c1,0,0,0,?,0,14µM
NC(=O)c1c(NC(=O)c2cnccn2)sc2c1CCCC2,0,0,0,?,0,7.9µM
CC(=O)c1c(C)[nH]c(C(=O)OCC(=O)c2c(N)n(CC(C)C)c(=O)n(C)c2=O)c1C,0,0,0,18µM,0,0
Cc1ccc(CN2CCSc3ccc(C(=O)N4CCN(c5cc(C)ccc5C)CC4)cc32)cc1,-,-,0,?,0,-
O=C(Nc1cccc(-c2nnc(-c3ccccc3)o2)c1)c1ccc(Br)o1,0,0,?,23.1µM,0,0
CC(Cc1cccs1)NC(=O)Nc1ccc([N+](=O)[O-])cc1 (configuration not stated),0,0,?,0,0,5.6µM
COc1ccc(NC(=O)c2ccco2)cc1NC(=O)COc1ccc(Cl)c(C)c1,-,-,0,0,0,-
CC(C)(C)c1csc(NC(=O)c2ccncc2)n1,0,0,0,16.4µM,0,0
COc1ccc(Cl)cc1NC(=O)c1cc2ccccn2n1,-,-,0,?,5.62µM,-
O=C1CCCC2=C1C(c1ccccc1Cl)N=C(Nc1nc3ccccc3o1)N2 (configuration not stated),-,-,0,0,-,-
O=C(Nc1nnc(Cc2ccc(Cl)cc2)s1)C1CCN(C(=O)c2ccco2)CC1,-,-,0,16µM,-,0
CN(Cc1cnc2nc(N)nc(N)c2n1)c1ccc(C(=O)N[C@@H](CCC(=O)O)C(=O)O)cc1,0,-,0,1.5µM!,0,0
Cc1nc2scc(C)n2c(=O)c1S(=O)(=O)Nc1ccc(F)cc1,0,0,0,?,0,0
SMILES,IL2 activator,p53 reactivator,A549 tox,Nrf2 inh,Nrf2 ARE act,BRCA1 expr act
Cc1cc(OCC(=O)Nc2cccc(S(=O)(=O)N3CCCC3)c2)ccc1Cl,0,0,0,16.4µM,0,0
COC(=O)c1[nH]c2cc(OC)ccc2c1NC(=O)CCN1CCN(c2ccccc2)CC1,0,0,0,0,0,0
CCC(C)c1ccc(NC(=O)N2CCOCC2)cc1 (configuration not stated),0,0,0,?,0,10µM
O=C(CSc1nnc(NC2CCCCC2)s1)Nc1ccc2c(c1)C(=O)c1ccccc1C2=O,0,0,0,?,0,4.5µM
CC(C)(C)c1csc(NC(=O)c2ccc(Br)o2)n1,0,?,0,?,0,10µM
Cc1ccc(S(=O)(=O)Cc2ccc(C(=O)OCc3ccccc3)cc2)cc1,0,0,0,0,0,0
CCC(C)NC(=O)c1ccc(CNS(=O)(=O)c2ccc3c(c2)C(C)(C)C(=O)N3C)cc1 (configuration not stated),0,-,0,0,0,0
COc1cc(/C=C(/C#N)c2ccccc2)ccc1Oc1ccc([N+](=O)[O-])cn1,0,0,?,15µM,0,0
O=S(=O)(NCc1ccncc1)c1ccc(S(=O)(=O)NCC2CCCO2)cc1 (configuration not stated),0,0,0,9.2µM,0,0
Cc1ccc(NC(=O)c2ccccn2)c(Br)c1,0,?,0,?,0,3.5µM
COc1ccc(CN(Cc2ccccc2)C(=O)c2ccco2)cc1COc1ccc(NC(C)=O)cc1,-,-,0,?,-,0
Cc1nc2ccc(OC(=O)c3ccccc3)cc2s1,0,0,0,0,0,0
COc1cc(OC)c(/C=C/c2ccc3ccccc3[n+]2[O-])c(OC)c1,-,-,-,-,-,0
CSc1ccccc1NC(=O)c1ccc(N2CCCC2=O)cc1,0,?,0,0,0,10µM
Cc1nc2ccc(S(=O)(=O)Nc3cc(-c4nc5cccnc5s4)ccc3C)cc2s1,0,?,0,0,0,0
CNc1cccc(-c2cccc(O)c2)n1,0,-,-,-,0[9.22 µM],10µM
O=C(c1ccccc1O)N(Cc1ccccc1)Cc1cccs1,-,-,0,0,-,-
CN(C)S(=O)(=O)N1CCC(n2cnc3cccnc32)CC1,-,-,0,?,0,-
CCOc1nc(C#N)nc(N(c2ccccc2)c2ccccc2)n1,-,-,0,0,-,0

# Source: PubChem (National Center for Advancing Translational Sciences (NCATS))
